According to the supplement of paper PMC11624193, “Coupling cellular drug-target engagement to downstream pharmacology with CeTEAM” (Nature Communications, 2024):
“And” between values parts separate entries of the source, which are not always exact repeats. Equal values may be shown once. Where a name gives a salt, the structure may show the parent alone.

What follows are molecules tested against PARP1 L713F-nLuc biosensor (HCT116) (UniProt P09874) (assay: PARP1 L713F-nLuc/akaLuc ratio relative to DMSO control (biosensor stabilization) (fold change); higher = more PARP1 biosensor stabilization (target engagement / stabilizer), active = hit call of the paper). Settings: stock concentration (mM; final µM = stock mM x 1): 10; 24 h;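 active = log2 fold change beyond 2 SD from the library mean after excluding viability outliers; inactive = within 2 SD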.
Sequence of PARP1 L713F-nLuc biosensor (HCT116) (P09874 whole entry L713F, looked up): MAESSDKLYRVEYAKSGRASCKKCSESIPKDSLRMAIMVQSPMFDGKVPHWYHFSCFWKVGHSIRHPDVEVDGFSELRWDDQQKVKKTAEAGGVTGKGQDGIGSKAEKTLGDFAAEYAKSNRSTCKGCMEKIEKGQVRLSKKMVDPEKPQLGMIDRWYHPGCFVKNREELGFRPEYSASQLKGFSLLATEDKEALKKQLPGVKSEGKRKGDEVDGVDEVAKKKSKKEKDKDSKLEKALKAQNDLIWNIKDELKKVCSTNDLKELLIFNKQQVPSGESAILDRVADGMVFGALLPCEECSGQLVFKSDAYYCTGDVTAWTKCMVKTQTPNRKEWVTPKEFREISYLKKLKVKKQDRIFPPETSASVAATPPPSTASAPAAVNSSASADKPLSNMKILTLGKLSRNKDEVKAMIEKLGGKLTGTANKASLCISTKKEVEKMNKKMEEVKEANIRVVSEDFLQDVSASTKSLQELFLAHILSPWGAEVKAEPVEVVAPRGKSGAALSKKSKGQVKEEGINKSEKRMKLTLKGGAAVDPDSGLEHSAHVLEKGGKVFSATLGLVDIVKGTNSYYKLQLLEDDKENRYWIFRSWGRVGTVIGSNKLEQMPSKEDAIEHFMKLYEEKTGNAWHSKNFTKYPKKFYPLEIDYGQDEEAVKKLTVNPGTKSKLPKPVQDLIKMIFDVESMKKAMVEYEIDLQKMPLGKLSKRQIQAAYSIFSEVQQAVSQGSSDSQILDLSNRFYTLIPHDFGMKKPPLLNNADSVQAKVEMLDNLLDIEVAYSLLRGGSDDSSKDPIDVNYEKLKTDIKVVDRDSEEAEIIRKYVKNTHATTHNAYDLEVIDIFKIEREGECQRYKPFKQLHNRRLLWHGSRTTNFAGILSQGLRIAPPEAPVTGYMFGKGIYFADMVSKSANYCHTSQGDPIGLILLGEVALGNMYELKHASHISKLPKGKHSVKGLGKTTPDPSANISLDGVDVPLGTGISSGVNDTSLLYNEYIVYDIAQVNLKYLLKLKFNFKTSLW

Row | Structure (SMILES) | PARP1 L713F-nLuc/akaLuc ratio
1 | O=C(/C=C/N1C[C@H]2C[C@@H]1CN2c1ccccn1)c1ccccc1O | 1.3 (inactive)
2 | CC[C@@](C)(Nc1ccnc(-c2c[nH]c3ncccc23)n1)C(=O)NCC(F)(F)F [Decernotinib (VX-509)] | 0.506 (inactive)
3 | c1cc(-c2cnn3cc(-c4ccc(OCCN5CCCCC5)cc4)cnc23)ccn1 [Dorsomorphin (dihydrochloride)] | 1.8 (inactive)
4 | CC(=O)Nc1ccc(NC(=S)NC(=O)c2ccc(C(C)(C)C)cc2)cc1 [Tenovin-1] | 0.509 (inactive)
5 | O=C1CN2Cc3c(ccc(Cl)c3Cl)N=C2N1 [Anagrelide HCl] | 0.856 (inactive)
6 | NC(=O)c1ccc[n+]([C@@H]2O[C@H](CO)[C@@H](O)[C@H]2O)c1 [Nicotinamide riboside (chloride)] | 1.17 (inactive)
7 | CCn1c(-c2nonc2N)nc2c(C#CC(C)(C)O)ncc(OC[C@H]3CCCNC3)c21 | 1.03 (inactive) and 0.895 (inactive)
8 | C=CC(=O)Nc1cccc(-c2c[nH]cc2CN(C)CCN)c1 | 1.61 (inactive)
9 | O=S(=O)(NCCSSCCNS(=O)(=O)c1cc(Cl)ccc1Cl)c1cc(Cl)ccc1Cl | 1.18 (inactive)
10 | C=CC(=O)Nc1cccc(Oc2nc(Nc3ccc(N4CCN(C)CC4)cc3)nc3ccsc23)c1 | 1.03 (inactive)
11 | O=C1/C(=C/c2ccc(O)c(Br)c2)CCC/C1=C\c1ccc(O)c(Br)c1 [Histone Acetyltransferase Inhibitor II] | 2.06 (inactive)
12 | CNC(=O)c1ccc(C)c(-n2c(C)cc(OCc3ccc(F)cc3F)c(Br)c2=O)c1 | 0.728 (inactive)
13 | Cc1ccc(OCCSc2ncccn2)c(Br)c1 [ZLN024 (hydrochloride)] | 0.863 (inactive)
14 | COc1cc([C@@H]2c3cc4c(cc3[C@@H](O[C@@H]3O[C@@H]5CO[C@@H](C)O[C@H]5[C@H](O)[C@H]3O)[C@H]3COC(=O)[C@H]23)OCO4)cc(OC)c1O [Etoposide] | 0.601 (inactive)
15 | CC(C)(O)CNc1nc(Nc2ccnc(C(F)(F)F)c2)nc(-c2cccc(C(F)(F)F)n2)n1 [Enasidenib (AG-221)] | 1.96 (inactive)
16 | O=C1c2ccccc2C(=O)c2c(NCCc3ccc(O)cc3)ccc(NCCc3ccc(O)cc3)c21 | 0.91 (inactive)

Row | Structure (SMILES) | PARP1 L713F-nLuc/akaLuc ratio
17 | O=C(O)c1cnn(-c2nc3cc(OC(F)(F)F)c(Cl)cc3[nH]2)c1 | 0.757 (inactive)
18 | Cc1cc(C(C)Nc2ccccc2)c2nc(N3CCOCC3)cc(=O)n2c1 (configuration not stated) | 0.773 (inactive)
19 | COc1cc2ncnc(Nc3ccc(O)c(Br)c3)c2cc1OC | 0.973 (inactive)
20 | Cc1csc(-c2nnc(Nc3ccc(Oc4ncccc4-c4ccnc(N)n4)cc3)c3ccccc23)c1 | 1.02 (inactive)
21 | CN(C)C(=N)NC(=N)N [Metformin HCl] | 0.701 (inactive)
22 | NC(=O)C1CCCc2c1[nH]c1ccc(Cl)cc21 (configuration not stated) [Selisistat] | 0.963 (inactive)
23 | Oc1cc(O)c2c(c1)OC1(c3ccc(O)c(O)c3)Oc3cc(O)c4c(c3C2C1O)OC(c1ccc(O)c(O)c1)C(O)C4 (configuration not stated) [Procyanidin A1] | 1.43 (inactive)
24 | COc1cc2cc(Oc3ccc4ccc(=O)oc4c3)c(=O)oc2cc1O [Daphnoretin] | 0.72 (inactive)
25 | COc1c(O)cc2oc(-c3ccc(O)cc3)cc(=O)c2c1O [Hispidulin] | 0.723 (inactive)
26 | COC(=O)c1ccc2c(c1)[nH]c1ncnc(NCCCN3CCCCC3)c12 | 1.02 (inactive)
27 | COCCCc1sc(-c2ccccc2)nc1C(=O)Nc1ccccc1-c1nc2cc(CN3CCCC3)cnc2s1 [Sirtuin modulator 1] | 0.737 (inactive)
28 | O=C(NCCCN1CCCC1)c1cncc(-c2ccccc2N2CCN(CCc3c[nH]c4ccccc34)CC2)c1 | 0.537 (inactive)
29 | COc1ccc(-n2c(SCCCN3C(=O)c4cccc5cccc(c45)C3=O)nnc2-c2ccncc2)cc1 | 0.933 (inactive)
30 | COc1cc(Nc2ncc(F)c(Nc3ccc4c(n3)N(COP(=O)(O)O)C(=O)C(C)(C)O4)n2)cc(OC)c1OC [Fostamatinib (R788)] | 0.614 (inactive)
31 | O=C(O)C(Cc1c[nH]c2ccccc12)N1C(=O)c2ccccc2C1=O (configuration not stated) | 1.39 (inactive)
32 | N#Cc1c(Oc2ccc(F)c(NC(=O)Cc3cccc(C(F)(F)F)c3)c2)ccc2nc(NC(=O)C3CC3)sc12 | 0.538 (inactive)
